Screening data deposited in PubChem BioAssay by National Center for Advancing Translational Sciences (NCATS).
PINK1 expr mod: changes PINK1 expression | AID 624263 | Potency, µM (titrated, usually from 76.6 µM), without a hit: top-dose activation (PINK1 increase), usual class: activators | PINK1 immunofluorescence, high-content cytometry, 24 h | 410,000 tested, 0.2% active; active = well fitted activation curve with a large enough effect; inconclusive = small, poorly fitted or top-dose-only effect; cell line not stated here; also: potency is read from the fitted curve at half-maximal effect; % of control where 0% means no effect; nearly all actives have a fitted effect of over 65% in size
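Stable cell line treated 24 h with compounds at 5 concentrations (CCCP controls), then fixed and immunostained for PINK1 plus nuclear and cell stains; PINK1 immunofluorescence quantified by laser-scanning microplate cytometry.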
SW480 rerep: DNA re-replication induction in SW480 cells. SW480 DNA re-replication, Hoechst DNA content imaging, 48 h. 340,000 tested, 1.8% active. Potency, µM (titrated, usually from 46.1 µM), inactives show at the highest dose re-replication activation, usual class: activators; also: potency is read from the fitted curve at half-maximal effect; % of control where 0% means no effect; nearly all actives have a fitted effect of over 55% in size
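DNA re-replication was detected as more nuclei of elevated Hoechst intensity after 48 hr exposure to compound (23 nL pinned per well of 250 cells).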
ATXN viability: viability counter-screen for ATXN expression inhibitors. S2 cells (HEK-293 line with an ATXN2-luciferase reporter) viability, CellTiter-Fluor protease fluorescence, 24 h. Potency, µM (highest dose often 56.7 µM), usual class: cytotoxic. 400,000 tested, 0.49% active; also: potency is read from the fitted curve at half-maximal effect; nearly all actives have a fitted effect of over 40% in size
IL1B secr inh: blocks inflammasome-driven IL-1 beta release; THP-1 LPS/ATP IL-1B secretion, AlphaLISA, 16 h; active compounds read low; activity change, % at 57.5 µM; 360,000 tested, 4.7% active; AID 743279; in the data active = activity change below about -50%; inconclusive = mostly about -30% to -49%; also: % is scaled to controls: 0 for no effect and ±100 for the full control effect
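THP-1 cells pretreated 1 hr with compounds (up to 57.5 uM final), then stimulated with LPS (250 ng/mL final) plus ATP (1.25 mM final); secreted IL-1B measured by AlphaLISA after 16 hr, decreased signal indicating inhibition.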
MCF10A rerep: inducers of DNA re-replication in MCF 10A breast cells | MCF 10A DNA re-replication, Hoechst nuclear intensity, 48 h | Potency, µM (highest dose often 46.1 µM), for the others: top-dose activity, positive = re-replication, actives largely listed as activators | 350,000 tested, 2.9% active | AID 624296; also: potency is read from the fitted curve at half-maximal effect; % of control where 0% means no effect; nearly all actives have a fitted effect of over 50% in size
ATXN2 expr inh: reduces ATXN2 reporter expression in HEK-293 cells; 360,000 tested, 0.72% active; HEK-293 ATXN2-luciferase reporter, luminescence, 24 h; Potency, µM (series often up to 57 µM), inactives show at the highest dose activity change, negative = inhibition, hits mostly inhibitors; also: potency is read from the fitted curve at half-maximal effect; % is scaled to controls: 0 for no effect and ±100 for the full control effect; nearly all actives have a fitted effect of over 55% in size
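qHTS (up to 57 uM final) was run with 24 h compound exposure of reporter cells at 37 °C. Each well was multiplexed: SteadyGlo luminescence measured ATXN2-luciferase expression after a fluorogenic Gly-Phe-AFC viability readout (25 uM final).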
The depositor's hits bear a star; i = inactive; ? = inconclusive; . = no result given; ! = a repeat was not active; [ ] = remark or other dose. The list is not random: actives were taken first. Their share in the collection is about 7.1%. Unless noted, calls follow the shape of the dose curve; as a rule, active = well fitted curve in the direction sought with a large enough effect; inconclusive = small, poorly fitted or top-dose-only effect, or another doubt; inactive = no such curve, though single readings can be large; an effect the other way counts as inactive or inconclusive.

SMILES	PINK1 expr mod	SW480 rerep	ATXN viability	IL1B secr inh	MCF10A rerep	ATXN2 expr inh
COc1cccc(NC(=O)c2oc3ccccc3c2NC(=O)c2ccc(OC(C)C)cc2)c1	-1%	.	i	.	.	11%
CC(=O)c1ccc(NC(=O)CN2C(=O)/C(=C/C(C)=C/c3ccccc3)SC2=S)cc1	0%	?	i	5	-8%	-5%
COC(=O)c1c(NC(=O)CCS(=O)(=O)c2ccccc2)sc2c1CCN(C)C2	1%	?	i	?	?	0%
Cc1ccc(C(=O)N(CCCN(C)C)c2nc3ccc(Cl)cc3s2)cc1C	8%	?	?	-107*	5%	?
Clc1ccc(COn2nnc3ccccc32)c(Cl)c1	1%	5%	i	11	23µM*	70%
O=C(Nc1ccc(Cl)cc1)C1Cc2c(-c3ccccc3)ccnc2O1 (configuration not stated)	-1%	.	i	-79*	.	-23%
CCCCCCSc1cc(-c2nc3ccc(C)cn3c2NCCCC)ccc1OC	?	?	14µM*	-72*	?	0%
CC(C)C(N)c1csc(NC(=O)Nc2ccc(OC(F)(F)F)cc2)n1 (configuration not stated)	-1%	.	20µM*	-70*	.	?
CCC(CC)[C@H](NC(C)=O)[C@@H]1[C@H](O)[C@@H](C(=O)O)C[C@@H]1N=C(N)N	.	.	.	.	.	3%
Cc1nc([N+](=O)[O-])c(Br)n1CC(=O)c1ccc(Cl)cc1	-5%	?	?	-116*	15µM*	?
CC(=O)c1c(C)n([O-])c2cc(F)c(F)cc2[n+]1=O	3%	?	?	-100*	?	-2%[11.3 µM]
Cc1cc(C)c2nc(NC(=O)c3ccc(OCC4CCCO4)cc3)sc2c1 (configuration not stated)	-1%	-53%	?	-16	-17%	.
CCOc1ccccc1NC(=O)CN1C(=O)CC(c2ccco2)Sc2ccccc21 (configuration not stated)	6%	.	i	.	.	-18%
CCCCN(C(=O)c1cc(S(=O)(=O)N2CCCCCC2)ccc1OC)c1ccccc1	17%	?	?	-81*	?	-30%
COc1ccc(N(CC(=O)Nc2ccccc2OC)S(=O)(=O)c2ccc(NC(C)=O)cc2)cc1	9%	18µM*	i	26	13µM*	-18%
COc1ccc(OC)c(-c2noc(N3CCN(c4cc(C)ccc4C)CC3)n2)c1	-1%	.	i	.	.	-3%
O=C(CN(Cc1ccccc1)C(=O)CCl)c1cccc(Br)c1	-1%	?	25µM*	-98*	?	22µM*
O=C(Nc1ccc(F)c(F)c1)c1cc(S(=O)(=O)NCc2ccc3c(c2)OCO3)ccc1F	5%	.	.	.	.	.
O=C(CSc1ncccn1)NCC1Cc2cccc(-c3ncccn3)c2O1 (configuration not stated)	1%	.	i	.	.	.
Cc1ccc(-c2ccc(/C=C/C(=O)c3ccccc3)o2)cc1	15%	3%	i	-79*	?	5%
C=CCSc1nc(-c2ccc3c(c2)OCO3)cc(C(F)(F)F)c1C#N	16%	7.3µM*	i	0	15%	-12%
O=C(N/N=C/c1coc2ccc(Cl)cc2c1=O)c1cc(O)cc(O)c1	2%	-1%	i	-25	7%	-3%
CCOC(=O)N1CCN(c2ccnc3cc(Cl)ccc23)CC1	0%	17%	i	-15	?	?
N#C/C(=C\c1ccc(O)cc1)C(=O)N1CCCC1	0%	-16%	i	-9	5%	-1%
CCOC(=O)CCSc1nc(-c2ccc3c(c2)OCO3)cc(C(F)(F)F)c1C#N	.	-5%	i	24	5%	0%
SMILES	PINK1 expr mod	SW480 rerep	ATXN viability	IL1B secr inh	MCF10A rerep	ATXN2 expr inh
COc1cc2ncc3c(-c4ccccc4)nn(CC(=O)NC4CCCCC4)c3c2cc1OC	3%	.	i	.	.	10%
COCCNC(=O)c1nn(-c2ccc(C)cc2)c(=O)n(C)c1=O	0%	.	i	.	.	-3%
COc1ccc(N2CCN(C(=O)c3cccn3-c3nnc(N4CCCC4)s3)CC2)cc1	-1%	.	.	.	.	.
COc1ccc(C(=S)N2CCOCC2)cc1OC(=O)c1ccccc1Cl	-1%	-8%	i	10	-14%	-2%
CSc1nc2nccc(/C=C\c3ccccc3)n2n1	2%[38.3 µM]	?	i	-105*	?	-23%
Cc1ccc(NC(=O)C2CCC(CNS(=O)(=O)c3ccc4c(c3)CCCC(=O)N4)CC2)c(C)c1 (configuration not stated)	1%	.	i	.	.	-8%
N#C/C(=C\c1ccc(OC(F)F)cc1)C(=O)N1CCCCC1	4%	-1%	i	?	13µM*	20%
CC(C)c1ccc(NC(=O)CSC2=Nc3ccccc3C3=NC(CC(=O)NC4CCCCC4)C(=O)N23)cc1 (configuration not stated)	1%	.	.	.	.	.
Cc1ccc2nc(CC(O)(c3ccccc3)c3ccccc3)ccc2c1	7%	.	i	35	.	.
Oc1ccc(/C=N/N2CCN(C3c4ccccc4-c4ccccc43)CC2)cc1	2%	-13%	i	-64*	?	9%
Cc1cc(SC#N)cc(C)c1NC(=O)CCl	0%	.	?	-64*	?	-9%
C=CCN1C(=O)/C(=C/c2ccc(O)cc2)S/C1=N/c1nccs1	6%	5%	.	?	23µM*	-9%
O=[N+]([O-])c1cc(/C=N/N2CCCCC2)ccc1Cl	1%	5%	i	-5	-1%	51%
CCCCNC(=O)CSc1nc2n[nH]c(C)c2c(=N)n1-c1ccccc1CC	0%	.	.	.	.	.
CCOc1ccc(CC(=O)NNC(=S)NC)cc1	2%	-56%	i	.	1.3µM*	0%
